PubChem BioAssay (Tox21)
Inconclusive results are not listed. Values without a mark were called inactive. Activity calls are given as the source filed them. Calls follow the shape of the full dose curve.

Experiment: qHTS assay to identify small molecule antagonists of the sonic hedgehog signaling (Shh) pathway (AID 1259369); also: nearly all actives have a fitted effect of over 45% in size
Settings: NIH/3T3 Gli1-Luc reporter, Shh antagonist, luminescence 24 h; series mostly up to 92.4 µM; activity change, negative = inhibition: at the top concentration
Excerpt: U.S. Tox21 Program National Center for Advancing Translational Sciences [NCATS] NIH Chemical Genomics Center [NCGC] U.S. Environmental Protection Agency [EPA] National Institutes of Environmental Health Sciences [NIEHS] National Toxicology Program [NTP] U.S. Food and Drug Administration [FDA] Tox21 Assay Overview: The sonic hedgehog (Shh) pathway is essential for normal embryonic development. Dysregulation of the Shh pathway can cause severe developmental defects in organs. Therefore chemicals that interfere with the pathway are potential developmental toxicants. A cell line designated 3T3Gli1-Luc (DMB/OARSA/CFSAN/FDA, Laurel, MD), a NIH/3T3 derived clone containing stably integrated Gli1-Luc reporter is used to detect chemical interference of the Shh pathway, by changes in the expression of the firefly Luc gene under the control of the Gli1 transcriptional response element. This cell line was used to screen Tox21 libraries for identifying and prioritizing the potential developmental toxicants that interfere Shh pathway. Conditioned medium-stimulated mode was used to screen for chemicals inhibiting Shh signaling.
Tox21 Assay Protocol Summary: 3T3 Gli1-Luc cells were dispensed at 2,000 per well in 5uL of culture medium into white solid bottom 1536-well plates (Greiner Bio-One, Monroe, NC) using a Multidrop Combi (Thermo Scientific, Waltham, MA) dispenser. The assay plates were incubated at 37 C and 5% CO2 for 4hr, and then 23nL of compounds dissolved in DMSO and positive control were transferred using a Pintool station (Wako, San Diego, CA). The compound transfer was followed by the addition of 1ul conditioned medium or assay buffer using two separate tips of Flying Reagent Dispenser (FRD, Aurora Discovery, San Diego, CA). The assay plates were incubated at 37C and 5% CO2 for 24hr. For luciferase read, 4uL of Amplite Luciferase reporter gene assay reagent (AAT Bioquest, Inc. Sunnyvale, CA) was added to each well of the assay plates using FRD and incubated at room temperature for 30min. The luminescence signal was measured using a ViewLux plate reader (Perkin Elmer, Shelton, CT).
% is scaled to controls: 0 for no effect and ±100 for the full control effect; potency is read from the fitted curve at half-maximal effect.

SMILES	activity change, negative = inhibition	Potency
c1ccc(CCNc2nc(-c3ccccc3)cs2)cc1	-5.99% [at 42.5 µM]	
COc1ccc(/C=C/S(=O)(=O)NC(=O)c2ccc(C)cc2Cl)cc1	11.3%	
CCCCOC(=O)C(C)Oc1ccc(Oc2ccc(C(F)(F)F)cn2)cc1 (stereo not given)	0%	
CCCCCCCCS	21%	
COc1ccc(/C=C/c2cc(OC)cc(=O)o2)cc1	34.8% [at 42.5 µM]	
C[C@H](N)C(=O)N[C@@H](C)C(=O)NC1[C@H]2CN(c3nc4c(cc3F)c(=O)c(C(=O)O)cn4-c3ccc(F)cc3F)C[C@@H]12 (stereo not given in full)	-4.7% [at 42.5 µM]	
CC/C=C\CCO	0%	
CC(CN=Cc1ccccc1O)N=Cc1ccccc1O (stereo not given)	1.06%	
Cc1c(Cl)cccc1[N+](=O)[O-]	0%	
CCC(CC)C(=O)O	28.1%	
COc1cc(CNC(=O)CCCC/C=C/C(C)C)ccc1O	-28.1%	
CCCc1ccc(OC)cc1	30%	
CCCCCCCCCCCCN1CCOCC1	12.5%	
CC(C)(C)NCC(O)COc1ccc(NC(=O)NC2CCCCC2)cc1 (stereo not given)	-16.7% [at 42.5 µM]	
O=C(OCCOCCOCCOC(=O)c1ccccc1)c1ccccc1	2.97%	
O=c1c2ccccc2oc2ccccc12	3.31%	
CCN(CC)CC(=O)OCC(=O)[C@@]1(O)CC[C@H]2[C@@H]3CCC4=CC(=O)CC[C@]4(C)[C@H]3[C@@H](O)C[C@@]21C	-17.6% [at 42.5 µM]	
CCCOC(C)=O	58.8%	
COc1cccc([C@H](O)C2CCN(CCc3ccc(F)cc3)CC2)c1OC		54.5 µM (active)
Cc1c(Cl)cccc1Nc1ccccc1C(=O)O	3.42% [at 42.5 µM]	

SMILES	activity change, negative = inhibition	Potency
Cc1ccc(S(=O)(=O)NC(=O)NC2CCCC2)cc1	4.7% [at 42.5 µM]	
O=Cc1ccc(Cl)c([N+](=O)[O-])c1	4.07%	
Cc1ccc2c(Cl)cc(Cl)c(O)c2n1	3.11% [at 42.5 µM]	
O=C(C1CCCCC1)N1CC(=O)N2CCCc3ccccc3C2C1 (stereo not given)	16.8% [at 42.5 µM]	
N#C[C@@H]1CC(F)(F)CN1C(=O)CNC1CC2CCC(C1)N2c1ncccn1 (stereo not given in full)	0%	
OCCc1ccncc1	12.8%	
c1ccc(CN(Cc2ccccc2)Cc2ccccc2)cc1	5.29%	
CCCCCCCCC(=O)OCC(C)OC(=O)CCCCCCCC (stereo not given)	1.84%	
O=C1OC(=O)C2CC=CCC12 (stereo not given)	23.1%	
CC(O)CN (stereo not given)	-4.72%	
CC1(COc2ccc(CC3SC(=O)NC3=O)cc2)CCCCC1 (stereo not given)	-12.9% [at 42.5 µM]	
CC(C)NC(=O)c1ccccc1N	33.1%	
Clc1nc2ccccc2nc1Cl	-22.4%	
CC1(C)CC(=O)CC(C)(C)N1	0%	
O=C(O)c1cccc(C(=O)O)c1C(=O)O	1.14%	
CCOC(C)OCC	41.9%	
COc1ccnc2c1CCCCC2S(=O)c1nc2ccccc2[nH]1 (stereo not given)	-12.8% [at 42.5 µM]	
CC1=CC(=C(c2ccc(N)cc2)c2ccc(N)cc2)C=CC1=N	-22.7% [at 8.39 µM]	
CCCC1CCCC(=O)O1 (stereo not given)	1.5%	
CC(=O)c1cccnc1	11.5%	
